{"source": "PubChem BioAssay (NCATS)", "note": "Unmarked numbers belong to inactive results. Calls follow the shape of the dose curve; as a rule, active = well fitted cell-killing curve with a large enough effect; inconclusive = small, poorly fitted or top-dose-only effect, or effect the other way; inactive = flat fitted curve, though single readings scatter."}
{"test": "MultiTox-Fluor Cytotoxicity Assay - LYMP1-003 - Dead Cells (AID 961);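 also: cells exposed to compound for 16 h at 37 °C; 0% = DMSO and 100% = tetraoctylammonium bromide; nearly all actives have a fitted effect of over 70% in size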", "settings": "LYMP1-003 lymphoblastoid cells, dead-cell protease fluorescence; series mostly up to 92.2 µM; cytotoxicity (dead cells): at the top concentration", "excerpt": "NIH Chemical Genomics Center [NCGC]\nNIH Molecular Libraries Screening Centers Network [MLSCN]\nNational Institutes of Environmental Health Sciences [NIEHS]\nNational Toxicology Program [NTP]\nWe have developed a 1536-well cell-based assay for quantitative high throughput screening (qHTS) against a number of cell lines to determine in vitro cytotoxicity of small molecules. This particular assay uses a human lymphoblastoid cell line (LYMP1-003) purchased from Coriell Institute.\nNCGC Assay Protocol Summary:\nThe MultiTox-Fluor Cytotoxicity Assay (Promega) is a homogeneous method to simultaneously measure the relative number of live and dead cells in culture by detecting changes in cell membrane integrity. There are two fluorogenic peptide substrates in the assay reagent. Viable cells are determined when the cell-permeant substrate (GF-AFC) enters the cell and is cleaved by protease from live cells resulting in liberated fluorophore. This live-cell protease activity restricted to viable cells is proportional to cell number. The dead cells are determined by using fluorogenic cell-impermeant peptide substrate (bis-AAF-R110) which cleaved by dead cell proteases leaking from damaged cell membrane.\nUsing the MultiTox-Fluor Cytotoxicity Assay, the relative number of dead cells was measured in the lymphoblastoid cell line with complete culture medium following compound treatment for 16 hours. The assay was performed in opaque black Kalypsys 1536-well plates. In the screen, tetraoctylammonium bromide was used as positive control. Library compounds were measured for their ability to cause acute toxicity in the cell line, as reflected by an increase in dead cell protease activity, in a concentration-dependent manner. Data were normalized to the controls for basal activity (DMSO only) and 100% stimulation (15 uM tetraoctylammonium bromide). AC50 values were determined from concentration-response data modeled with the standard Hill equation.\nqHTS protocol for MultiTox-Fluor Cytotoxicity assay\n[Step] [Parameter] [Value] [Description]\n1. Reagent; 5 uL; 2500 lymphoblastoid cells/well\n2. Time; 5 hr; 37 C incubation\n4. Controls; 23 nL; Tetraoctylammonium bromide 6.4pM to 92 uM\n5. Time; 16 hr; 37 C incubation\n6. Reagent; 5 uL; MuliTox-Fluor Assay reagent\n7. Time; 60 min; Room Temperature\n8. Detection; dead-cell fluorescence (Ex/Em=485/520); EnVision plate reader\nKeywords: cytotoxicity, lymphoblastoid cell line, fluorescence, NTPHTS, NTPHTS_NCGC, NIEHS, EPA, DSSTox, MLSMR, MLSCN, NIH Roadmap, qHTS, NCGC", "units": {"cytotoxicity (dead cells)": "%"}}
{"smiles": "O=C1NC(=O)c2cc([N+](=O)[O-])ccc21", "cytotoxicity (dead cells)": -9.38}
{"smiles": "COC(=O)c1ccccc1", "cytotoxicity (dead cells)": -18.2}
{"smiles": "C=CCCC", "cytotoxicity (dead cells)": -7.75}
{"smiles": "CCC(C)O", "note": "(stereo not given)", "cytotoxicity (dead cells)": -5.83}
{"smiles": "OC(CCl)CCl", "cytotoxicity (dead cells)": -10}
{"smiles": "Cc1ccccc1C#N", "cytotoxicity (dead cells)": -13.1}
{"smiles": "C=Cc1ccc(C=C)cc1", "cytotoxicity (dead cells)": -3.21}
{"smiles": "Cc1c(C(=O)O)cccc1[N+](=O)[O-]", "cytotoxicity (dead cells)": -9.43}
{"smiles": "O=C(O)CNC(=O)c1ccc([N+](=O)[O-])cc1", "cytotoxicity (dead cells)": -5.43}
{"smiles": "C=CCOC(=O)CCCCCCCC", "cytotoxicity (dead cells)": -17.3}
{"smiles": "Cc1ccccc1C=O", "cytotoxicity (dead cells)": -1.51}
{"smiles": "CC(=O)OCc1ccco1", "cytotoxicity (dead cells)": -2.72}
{"smiles": "NC(=O)c1cccc([N+](=O)[O-])c1", "cytotoxicity (dead cells)": -2.35}
{"smiles": "Cc1ccccc1Br", "cytotoxicity (dead cells)": -7.1}
{"smiles": "CC/C=C/C#N", "cytotoxicity (dead cells)": -3.26}
{"smiles": "CC=C(Cl)Cl", "cytotoxicity (dead cells)": -11.6}
{"smiles": "CCC(C)=O", "cytotoxicity (dead cells)": 2.76}
{"smiles": "CC(=O)c1ccc([N+](=O)[O-])cc1", "cytotoxicity (dead cells)": -7.72}
{"smiles": "CCCCC=O", "cytotoxicity (dead cells)": -1.98}
{"smiles": "Nc1ccc(Cl)cc1[N+](=O)[O-]", "cytotoxicity (dead cells)": -10.9}
{"smiles": "C=CCOC(=O)COCCC(C)C", "cytotoxicity (dead cells)": -9.5}
{"smiles": "Cc1ccc(C)c(N)c1", "cytotoxicity (dead cells)": -2.32}
{"smiles": "C=CCCCCCCC=C", "cytotoxicity (dead cells)": -11.3}
{"smiles": "CC(=O)CCc1ccccc1", "cytotoxicity (dead cells)": -17.8}
{"smiles": "CC(C)Cc1nccs1", "cytotoxicity (dead cells)": 4.29}
{"smiles": "C=CCCCCCC", "cytotoxicity (dead cells)": -3.44}
{"smiles": "C=C(C)C1CC=C(C)C(OC(C)=O)C1", "note": "(stereo not given)", "cytotoxicity (dead cells)": -8.2}
{"smiles": "O=[N+]([O-])c1ccc(Cl)cc1Cl", "cytotoxicity (dead cells)": -12.7}
{"smiles": "COc1cccc2sc(N)nc12", "cytotoxicity (dead cells)": 17.5}
{"smiles": "Cc1c(N)cccc1[N+](=O)[O-]", "cytotoxicity (dead cells)": 6.04}
{"smiles": "Cc1cc(C(=O)O)ccc1[N+](=O)[O-]", "cytotoxicity (dead cells)": 2.77}
{"smiles": "COc1ccc(OC)cc1", "cytotoxicity (dead cells)": -11.7}
{"smiles": "CCN(Cc1ccccc1)c1ccccc1", "cytotoxicity (dead cells)": 5.83}
{"smiles": "CC(C)Nc1ccccc1", "cytotoxicity (dead cells)": -10.1}
{"smiles": "CCCCCCO", "cytotoxicity (dead cells)": -11.3}
{"smiles": "ON=C1CCCCC1", "cytotoxicity (dead cells)": -5.04}
{"smiles": "Cc1ccc(Cl)cc1N", "cytotoxicity (dead cells)": -1.35}
{"smiles": "CCCCOCCOCCSC#N", "cytotoxicity (dead cells)": -3.77}
{"smiles": "CC(C)=C1CCC(C)CC1=O", "note": "(stereo not given)", "cytotoxicity (dead cells)": -19.6}
{"smiles": "C=CCn1c(=O)n(CC=C)c(=O)n(CC=C)c1=O", "cytotoxicity (dead cells)": 3.48}
